Experimental data from PubChem BioAssay AID1851 (National Center for Advancing Translational Sciences (NCATS), 2009).
Out of some 16,000 compounds screened, about 2,600 (16%) were called active. Roughly 20% stayed inconclusive and do not appear here. Only a sample is shown. A number with no mark means an inactive call. Calls follow the shape of the dose curve; as a rule, active = well fitted curve in the direction sought with a large enough effect; inconclusive = small, poorly fitted or top-dose-only effect, or effect the other way; inactive = no such curve, though single readings can be large or run the other way.

The compounds below were run against Cytochrome P450 2D6 (Homo sapiens) (UniProt P10635) (assay: Cytochrome panel assay with activity outcomes). Details: recombinant CYP, pro-luciferin dealkylation, luminescence, p450-cyp2d6; series mostly up to 57.1 µM; activity, negative = inhibition: at the top concentration.
% is scaled to controls: 0 for no effect and ±100 for the full control effect.

Cytochrome P450 2D6 (Homo sapiens), sequence (P10635 whole entry, looked up): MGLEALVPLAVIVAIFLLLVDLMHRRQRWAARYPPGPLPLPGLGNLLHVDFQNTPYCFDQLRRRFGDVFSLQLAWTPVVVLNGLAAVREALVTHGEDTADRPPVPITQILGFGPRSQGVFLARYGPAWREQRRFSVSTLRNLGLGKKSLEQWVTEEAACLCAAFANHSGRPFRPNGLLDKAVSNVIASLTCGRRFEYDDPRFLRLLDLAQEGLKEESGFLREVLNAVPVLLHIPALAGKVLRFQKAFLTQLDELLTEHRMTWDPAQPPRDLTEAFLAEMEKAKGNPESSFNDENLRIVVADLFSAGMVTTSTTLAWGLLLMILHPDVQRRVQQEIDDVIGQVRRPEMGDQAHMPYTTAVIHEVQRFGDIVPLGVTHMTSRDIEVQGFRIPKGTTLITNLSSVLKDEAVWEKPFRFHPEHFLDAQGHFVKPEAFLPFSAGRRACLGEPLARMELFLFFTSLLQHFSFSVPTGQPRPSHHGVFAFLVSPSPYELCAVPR

| Compound | activity, negative = inhibition | AC50 |
| --- | --- | --- |
| Cc1noc(C)c1-c1cc(Nc2ccccc2)ncn1 | -1.67% |  |
| Oc1ccc(CNCc2ccccc2)c2cccnc12 |  | 1.58 µM (active) |
| COc1ccc(Cl)cc1C(=O)Nn1cnc2ccccc2c1=O | -16.6% |  |
| CN=c1nc(-c2ccccc2)n(-c2ccccc2)s1 |  | 31.6 µM (active) |
| COc1ccccc1NC(=O)C1=C(C)Nc2nc(-c3ccc(N(C)C)cc3)nn2C1c1ccncc1 (stereo not given) | 0.163% |  |
| CCOc1ccc(NC(=O)CSc2nc(C)c3c(c2C#N)CCCC3)cc1 | -8% |  |
| O=C(Cc1ccc(Cl)cc1)N1CCN(C(=O)c2ccco2)CC1 | -14.7% |  |
| COc1ccc(NC(=O)c2cc(-c3cccnc3)nc3ccc(C)cc23)cc1OC | 8.76% |  |
| O=C(c1ccncc1)N1CCC2(CCCN(C(c3ccccc3)c3ccccc3)C2)CC1 |  | 0.0398 µM (active) |
| O=C(Cc1c[nH]c2ccccc12)OCC(=O)c1ccccc1 | -28.2% |  |
| CC(=O)[C@H](C(=N)C#N)C(=O)Nc1ccccc1 | 5.49% [at 11.4 µM] |  |
| C=CCSc1nc2c(sc3nc(C)cc(C)c32)c(=O)[nH]1 | 2.23% |  |
| O=C(c1cccc(F)c1)N1CCC2(CC1)CN(Cc1ccccc1)C2 |  | 5.01 µM (active) |
| Cc1ccc(COc2coc(CO)cc2=O)cc1 | 13.9% |  |
| O=C(NCCCN1CCC(Cc2ccccc2)CC1)C1CCN(S(=O)(=O)N2CCOCC2)CC1 |  | 12.6 µM (active) |
| O=c1c(-c2cc(F)cc(F)c2)nc2cnc(N3CCOCC3)nc2n1C[C@H]1CCCO1 | 5.97% |  |
| Cc1nc(/N=C(\N)Nc2ccccc2)nc2ccccc12 | -12.1% |  |
| CS(=O)c1ccccc1-c1nc(-c2cc(C(F)(F)F)cc(C(F)(F)F)c2)no1 (stereo not given) | -17% |  |
| O=c1c(-c2ccccc2)c(O)c2cccc3c2n1CCC3 | 1.79% |  |
| Cc1nc2cnc(N(C)C)nc2n(C2CC2)c1=O | -4.46% |  |
| COc1cc([C@@H](O)CO)ccc1OS(=O)(=O)O | 4.91% |  |
| Clc1ccc(-c2nnc(-c3cccc4ccccc34)o2)cc1Cl | 17.5% [at 11.4 µM] |  |
| CN(C)Cc1ccccc1-c1nc(N2CCOCC2)c2ccccc2n1 |  | 7.94 µM (active) |
| Cc1nc(SCC(=O)Nc2ccc(N3CCOCC3)cc2)nc(C)c1C | 14.7% |  |
| CC(C)CN(C)c1nc(N)c(C(=O)N=C(N)N)nc1Cl |  | 39.8 µM (active) |

| Compound | activity, negative = inhibition | AC50 |
| --- | --- | --- |
| COC(=O)[C@@]1(Cc2ccccc2)[C@H]2c3cc(C(=O)N4CCCC4)n(Cc4nc5ccccc5[nH]4)c3C[C@H]2CN1C(=O)c1ccccc1 |  | 7.94 µM (active) |
| CCN1/C(=C/c2ccc3cccc(C)c3[n+]2CC)Sc2ccccc21 |  | 0.0708 µM (active) |
| CC(=O)N1CCC2(CC1)CCN(C(=O)Nc1cccc(F)c1)CC2 |  | 3.16 µM (active) |
| Oc1ccccc1C1Nc2cccc3cccc(c23)N1 |  | 10 µM (active) |
| O=S1(=O)N[C@H]2CC[C@@H]3NS(=O)(=O)N[C@H]4CC[C@H](N1)N4S(=O)(=O)N23 | 12.7% [at 11.4 µM] |  |
| Cc1cccn2c(=O)c(C=NCc3ccco3)c(Nc3ccc(SC(F)F)cc3)nc12 | 3.01% |  |
| COc1ccc(Nc2ncc3c(n2)CC(c2ccc(C)cc2)CC3=O)cc1 (stereo not given) | -9.28% |  |
| Cc1cc(C)c(C#N)c(SCS(=O)c2ccc(C(C)(C)C)cc2)n1 (stereo not given) | 3.97% |  |
| CC(C)CN1CCCC2(CCN(C(=O)c3csnn3)CC2)C1 |  | 5.01 µM (active) |
| Cc1nnsc1SC(C)C(=O)O (stereo not given) | -11% |  |
| COc1ccc(NC(=O)CN2CCN(CC(=O)Nc3ccccc3Cl)CC2)cc1 | -13.4% |  |
| Cn1c(=O)c2[nH]c(CCCCc3nc4c([nH]3)c(=O)n(C)c(=S)n4C)nc2n(C)c1=S | -8.04% [at 11.4 µM] |  |
| CC1Cc2ccccc2N1C(=O)CCN1C(=O)C2C3C=CC(C3)C2C1=O (stereo not given) | -0.934% |  |
| CCC/C=C(\CCC)C(NC(=O)c1ccc(C(F)(F)F)cc1)c1ccc(C(F)(F)F)cc1 (stereo not given) | 0.53% |  |
| CCNc1ncc2nc(-c3ccc(Cl)cc3)c(=O)n(Cc3ccc(F)cc3)c2n1 | -0.819% |  |
| COc1ccc(CC(NC(C)=O)C(=O)NC2CCN(C(=O)Nc3ccc(Cl)cc3)CC2)cc1OC (stereo not given) | -3.67% |  |
| Cc1ccc(CNC(=O)CCNS(=O)(=O)c2ccc3c(c2)c(=O)n(C)c(=O)n3C)cc1 | -11.3% |  |
| COc1cccc([C@@H]2Oc3ccc(Br)cc3C(=O)[C@H]2O)c1 |  | 3.16 µM (active) |
| CCCC(=O)NNC(=O)Nc1ccccc1 | 0.27% |  |
| COc1ncc2nc(-c3cn(C)c4ccccc34)c(=O)n(Cc3ccc(F)cc3)c2n1 | -5.48% |  |
| COc1ccc(-c2cc(C(=O)NCc3cccnc3)no2)cc1OC | -16.4% |  |
| COc1ccc(Cc2n[nH]c(=O)c3ccccc23)cc1OC | 2.51% |  |
| Cc1c(OC(=O)c2ccc([N+](=O)[O-])cc2)c2c(c[n+]1C)COC(C)(C)OC2 | 8.33% |  |
| CCC/C=C(\CCC)C(NC(=O)c1ccc(C(F)(F)F)cc1)c1ccccc1 (stereo not given) |  | 7.94 µM (active) |
| Cc1cc(C)cc(-n2nnnc2SCC(=O)Nc2nc(-c3ccc(F)cc3)cs2)c1 |  | inactive |

| Compound | activity, negative = inhibition | AC50 |
| --- | --- | --- |
| O=S(=O)(NCc1cn2ccsc2n1)c1ccc(Oc2ccccc2)cc1 | -5.31% |  |
| NC(=O)Nn1c(CCC(=O)O)ccc1-c1ccc(F)cc1 | -2.11% |  |
| COCCNC(=O)c1onc(CSc2ccccc2F)c1C(=O)O | -3.48% |  |
| Nc1nnc(CC(=O)N/N=C/c2cccc([N+](=O)[O-])c2)s1 | -21.2% |  |
| c1ccc(NN(Cc2cnccn2)c2ccccc2)cc1 | -16.2% [at 11.4 µM] |  |
| COc1ccc(C[N+](C)(C)N)cc1OC | 0.726% [at 11.4 µM] |  |
| COc1cc(/C=N/NC(=O)c2cccnc2)ccc1OC(=O)c1ccc2c(c1)OCO2 | 10.4% |  |
| COc1cccc(Cn2c(=O)c(-c3ccccc3)nc3cnc(N(C)C)nc32)c1 | -12.2% |  |
| O=C(c1ccc(C(F)(F)F)cc1)c1c[nH]c(C(=O)NCCCn2ccnc2)c1 |  | 2.51 µM (active) |
| Cc1c(-c2ccc(O)cc2)nn(-c2ccc(O)cc2)c1-c1ccc(OCCN2CCCCC2)cc1 | 2.1% |  |
| Cc1ccc(S(=O)(=O)Nc2ccc(=O)n(Cc3ccc(Cl)c(Cl)c3)c2)cc1 |  | 3.98 µM (active) |
| CN1CCc2c(c3ccccc3n2C)C1 |  | 12.6 µM (active) |
| Cc1ccc(N=Nc2c(=O)[nH]n3c(C)cc(C)nc23)cc1 | 25.6% |  |
| COc1ccccc1CN1CC2(CCN(C(=O)c3cnccn3)CC2)C1 | 10.3% |  |
| COc1cccc2c(=O)c(C(=O)NCc3cccs3)c[nH]c12 |  | 12.6 µM (active) |
| N#C/C(=C\c1cn[nH]c1-c1ccccc1)C(=O)NC1CCCCCC1 |  | 28.2 µM (active) |
| Cc1ccc(NC(=O)c2cc(N3C(=O)C4CC=CCC4C3=O)ccc2N2CCOCC2)cc1Cl (stereo not given) | -12.8% |  |
| COc1ccc(-c2cc(C(=O)O)c3c(C)nn(-c4ccccn4)c3n2)cc1 | 2.51% |  |
| CCOc1c2ccc(C(=O)NCCCCc3ccccc3)cc2nn1C |  | 0.282 µM (active) |
| CC(C)(C)C(=O)N1CCN(c2ccc([N+](=O)[O-])c(NCC3CCCO3)c2)CC1 (stereo not given) | -24.3% |  |
| O=C(c1cccc(C(F)(F)F)c1)N1CCC(O)(CS(=O)(=O)Cc2ccccc2)CC1 | -13.5% |  |
| C[C@](O)(c1ccccc1)c1nccc2ccccc12 | -11.5% [at 11.4 µM] |  |
| Cc1nc(CN2CCCCC2)c(O)c(=O)[nH]1 | -19.7% [at 11.4 µM] |  |
| O=C(c1csnn1)N1CCC2(CC1)CN(Cc1cc(C(F)(F)F)cc(C(F)(F)F)c1)C2 |  | 12.6 µM (active) |
| COc1ccc(Cl)cc1N=Nc1ncc[nH]1 |  | 2.51 µM (active) |

| Compound | activity, negative = inhibition | AC50 |
| --- | --- | --- |
| O=C(NCCCN1CCCC1=O)Nc1ccc(F)c(Cl)c1 | 0.447% |  |
| CCOC(=O)CCN1C(=O)[C@H]2[C@H]3[C@H](O)[C@H](O)C/C(=N/OC[C@@H](O)COCc4ccco4)[C@H]3CC[C@@H]2C1=O | 8.09% [at 11.4 µM] |  |
| CN(C)C(=O)c1ccc(-c2ccc3ncnc(NCCN4CCOCC4)c3c2)cc1 | -3.71% |  |
| N#CCCn1c(=O)c(-c2ccccc2)nc2cnc(Nc3ccccc3)nc21 | 4.06% |  |
| NS(=O)(=O)c1ccc(N=Nc2c(O)c(C(=O)O)cc3ccccc23)cc1 | 14.9% [at 11.4 µM] |  |
| O=C(Nc1c2c(nn1-c1ccc(F)cc1)CS(=O)(=O)C2)C12CC3CC(CC(C3)C1)C2 | -0.0135% |  |
| Cc1cc(C)c2c(=O)[nH]c(SCC(=O)N(C)C)nc2n1 |  | inactive |
| OC[C@@H]1O[C@@H](N2CCN([C@@H]3O[C@@H](CO)[C@@H](O)[C@H](O)[C@H]3O)CC2)[C@@H](O)[C@H](O)[C@H]1O | -3.98% [at 11.4 µM] |  |
| CCS(=O)(=O)N1CCC(C(=O)NCc2ccco2)CC1 | 0.127% |  |
| COc1ccc(S(=O)(=O)n2ccc(-c3cnc(-c4ccccc4)s3)n2)cc1 | -30% |  |
| COc1ccc(C(=O)NNC(=S)NC(=O)c2ccco2)cc1 | 23.2% |  |
| Cc1ccc(SCCNC(=S)Nc2ccc(C)c(C)c2)cc1 |  | 4.47 µM (active) |
| CCOC(=O)/C(C#N)=C1/C=CN(C)C=N1 | 16.9% |  |
| CC12CC[C@@H]3c4ccc(OP(=O)(O)O)cc4CCC3C1CCC2=O (stereo not given in full) | 0.651% [at 11.4 µM] |  |
| O=c1cnc2cnc(N3CCNCC3)nc2n1Cc1ccc(F)cc1 | -9.2% |  |
| O=C1CCCc2ccccc2N1Cc1cccc(Cl)c1 | -28.2% |  |
| Cc1cccc(OC2(c3ccccc3)OC(=O)c3ccccc32)c1C (stereo not given) | -6.72% |  |
| CC(C)CCn1c(Oc2ccccc2Cl)nc2c1c(=O)n(C)c(=O)n2C | -16.4% |  |
| O=C(Cc1cccs1)N/N=C/C(Br)=C/c1ccccc1 | -28.8% |  |
| COc1ccc2[nH]cc(CCNc3ncncc3-c3ccccc3OC)c2c1 |  | 1.26 µM (active) |
| C1=C(CN2CCOCC2)COc2c1cccc2OC[C@@H]1CNCCO1 | 3.78% |  |
| Cn1c(SCC(=O)c2ccc3c(c2)Cc2ccccc2-3)nnc1-c1ccccc1 | -15% |  |
| Cc1c(Br)cc(C(=O)NC2CCCCC2)c(C)c1C | -8.72% |  |
| COc1ccc(-c2nc3cnc(N4CCN(C)CC4)nc3n(CCC#N)c2=O)cc1 | 4.55% |  |
| Cc1ccc(CS(=O)(=O)CCC(=O)NCCCOC(C)C)cc1 | 10.1% |  |
